These results are taken from PubChem BioAssay.

Inconclusive results are not listed. Active and inactive are the calls of the source.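 Rule for the calls, unless noted: active = percent response above 42, roughly 3 SD of non-fluorescent test compounds; inactive = the rest.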

Assay [1] is described as follows: yeast TOR pathway RPL19A-GFP modulators, primary screen, cell-based, S. cerevisiae, multiplex flow cytometry (AID 1862; in the data active = percent of DMSO control GFP below about 86%;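 note: lower values mimic rapamycin by blocking the RPL19A rise seen in DMSO cells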). The note with it: S. cerevisiae RPL19A-GFP strain, flow cytometry fluorescence, 3 h; at 10 µM; stronger effect = lower value. A general note: A flow cytometer gives signals particle by particle.
Assay [2] in a line: modulators of MEP2-GFP levels in yeast, primary screen, S. cerevisiae, multiplex flow cytometry (AID 1867;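 active = GFP response, as percent of the DMSO control, above the screen-wide mean plus 3 SD, about 139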;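 note: median GFP channel fluorescence of barcode-gated MEP2-GFP cells measured by flow cytometry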). The note with it: S. cerevisiae MEP2-GFP strain, 3 h, at 10 µM, stronger effect = higher value, 100% means same as DMSO wells.
Assay [3] is described as follows: modulators of CIT2-GFP expression in yeast, primary screen, S. cerevisiae, GFP fusion, multiplex flow cytometry (AID 1870;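 active = percent response above a set limit, the screen-wide mean plus 3 SD, cut at about 130% in these data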;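 note: barcoded CIT2-GFP strain pooled with four other GFP strains with rapamycin as positive control; median GFP fluorescence per well over plate mean of DMSO wells so 100% = DMSO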). The note with it: 3 h, at 10 µM, stronger effect = higher value.
The nature of assay [4]: modulators of LAP4-GFP expression in yeast, primary screen, S. cerevisiae, multiplex flow cytometry (AID 1873;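 active = GFP signal, as percent of the solvent control, above the screen mean plus 3 SD, about 149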). The note with it: 3 h, at 10 µM, stronger effect = higher value.
A short description of assay [5]: modulators of AGP1-GFP expression in yeast TOR pathway, primary screen, cell-based, multiplex flow cytometry, S. cerevisiae (AID 1887;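 active = GFP signal above the screen-wide mean plus 3 SD, that is over about 124.5% of the solvent control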;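 note: AGP1-GFP fusion strain of S. cerevisiae within a five-strain barcoded multiplex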). Conditions: 3 h, at 10 µM, stronger effect = higher value.
Assay [6] in a line: inhibitors of CD8+ T cell-vesicle binding, pilot screen, LFA-1/ICAM-1 modulator project, MLPCN validation set, flow cytometry (AID 2523;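 active = response below a set limit, under 55% cells CD8-positive and vesicle-bound, and CD8 cells' 90th-percentile brightness under 279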;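 for vesicle binding response: mean PE anti-B7-1 fluorescence of CD8+ cells relative to row control; 100% = QL9-loaded vesicles with DMSO vehicle in the same plate row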). Conditions: 2C mouse CD8+ T cells, at 7 µM, stronger effect = lower value; double positive events: measured here: CD8+/vesicle+ event percentage.
Assay [7] concerns the target Integrin beta-1 (Homo sapiens) + Integrin alpha-4 (Homo sapiens) (UniProt P13612+P05556). Kind of assay: inhibition of HUTS-21 binding to VLA-4, pilot screen, VLA-4 allosteric modulator project, U937 cells, HUTS-21 mAb, flow cytometry, validation set (AID 2674;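 active = inhibition above 50%, about 3 SD of the validation set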;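 note: antibody binding induced by the VLA-4 ligand LDV present at three times its Kd; 0% = LDV ligand with antibody and no compound and 100% = antibody without LDV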). The note with it: HUTS-21 LIBS mAb binding, at 6.7 µM, stronger effect = higher value, binding induced by LDV ligand.
Assay [8] in a line: superoxide lowering in aged yeast cells, pilot screen, validation compound set (AID 2706;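 active = superoxide response below 65% of plate, a cut near 3 SD across the whole screen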;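 note: yeast exposed to compound for one week at 30 degrees C before staining; 100% = mean of all compound wells on the same plate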). The note with it: S. cerevisiae aging, superoxide DHE fluorescence; at 10 µM; stronger effect = lower value.
The target of assay [9] is Beta-adrenergic receptor kinase 1 (Homo sapiens) (UniProt P25098). Nature of the assay: GRK2 binders displacing RNA aptamer, biochemical, validation, human GRK2, bead flow cytometry (AID 488806;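 active = aptamer binding inhibition above 30%, about 3 SD of noise from non-fluorescent compounds; inactive = inhibition at or below 30%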). The note with it: bead-bound GRK2, FAM-aptamer displacement, at 10 µM, stronger effect = higher value.
Sequence of Beta-adrenergic receptor kinase 1 (Homo sapiens) (P25098 whole entry, looked up): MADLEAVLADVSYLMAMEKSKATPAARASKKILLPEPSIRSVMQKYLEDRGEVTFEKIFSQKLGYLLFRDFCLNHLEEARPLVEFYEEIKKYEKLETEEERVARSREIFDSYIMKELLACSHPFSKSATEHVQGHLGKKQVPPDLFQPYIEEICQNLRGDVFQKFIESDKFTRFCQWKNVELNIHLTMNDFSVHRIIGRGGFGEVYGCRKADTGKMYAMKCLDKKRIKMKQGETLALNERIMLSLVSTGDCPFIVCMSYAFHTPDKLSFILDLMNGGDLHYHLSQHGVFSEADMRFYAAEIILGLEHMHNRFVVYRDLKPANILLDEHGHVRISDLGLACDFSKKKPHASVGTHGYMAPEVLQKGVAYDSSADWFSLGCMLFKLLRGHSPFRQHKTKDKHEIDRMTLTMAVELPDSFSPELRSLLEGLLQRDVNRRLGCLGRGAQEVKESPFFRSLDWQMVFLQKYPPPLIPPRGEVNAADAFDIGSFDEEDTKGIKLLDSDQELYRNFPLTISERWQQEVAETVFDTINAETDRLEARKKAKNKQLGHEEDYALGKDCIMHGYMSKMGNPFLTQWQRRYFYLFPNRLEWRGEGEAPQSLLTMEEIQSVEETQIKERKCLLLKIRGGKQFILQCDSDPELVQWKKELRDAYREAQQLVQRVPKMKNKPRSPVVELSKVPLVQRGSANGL
Assay [10] has as its target Beta-2 adrenergic receptor (Homo sapiens) (UniProt P07550). Nature of the assay: beta2AR agonists driving receptor internalization, pilot screen, cell-based, FAP fluorogen, flow cytometry, validation set (AID 504459).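 Note: agonist-driven loss of surface beta2AR via internalization measured by FAP dye flow cytometry.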 Conditions: Am2.2-beta2AR cells, FAP surface receptor flow cytometry; at 10 µM; stronger effect = higher value.
Assay [11] concerns the target AP-2 complex subunit beta (Homo sapiens) (UniProt P63010). Kind of assay: inhibitors of arrestin peptide binding to AP2, pilot screen, biochemical, validation set, GST-AP2 beads, flow cytometry (AID 504541;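 active = inhibition above 54%, about 3 SD of non-fluorescent compounds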;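 note: AP2 carries R879A mutation and is captured from E. coli lysate; bead-bound FITC arrestin peptide fluorescence measuring arrestin peptide binding to AP2; 0% = DMSO wells and 100% = excess unlabeled arrestin peptide control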). The note with it: FITC arrestin peptide, at 10 µM, stronger effect = higher value, AP2 beta2 appendage fragment, R879A mutant.
Assay [12] is described as follows: yeast V-ATPase proton transport modulators, S. cerevisiae, pHLuorin, HTS validation (AID 504600; in the data active = response above about 15%;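 note: plate controls were DMSO for no effect and reference compound for full effect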). The note with it: S. cerevisiae pHLuorin cytosolic pH, at 10 µM, stronger effect = higher value.
In assay [13] the test system is anti-desmoglein-3 scFv antibody binding to human DSG3. Nature of the assay: inhibitors of anti-DSG3 scFv binding to DSG3, pilot screen, biochemical, validation compound set, bead-based, flow cytometry (AID 588368;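 active = binding below the plate cutoff, the plate median minus 3 SD, with a reading above zero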;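 note: signal is the median channel fluorescence of bead-bound GFP antibody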). The note with it: Protein G beads, DSG3-Fc, scFv-GFP binding, at 10 µM, stronger effect = lower value.
A short description of assay [14]: inhibitors of fungal efflux pumps CDR1, CDR2, MDR1, pilot screen, validation compound set, multiplex, phenotypic (AID 588506;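 active = efflux inhibition above 0.42, the validation set average plus 4 SD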;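 note: Nile Red retained in cells so higher fluorescence means more efflux inhibition; 0 = negative control wells and 1 = enniatin B 25 µM full block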). The note with it: S. cerevisiae pump-expressing triplex, Nile Red efflux flow cytometry; at 10 µM; stronger effect = higher value; the pumps come from Candida albicans.
Assay [15] concerns the target ATP-binding cassette sub-family B member 6 (Homo sapiens) (UniProt Q9NP58). Kind of assay: ABCB6 transporter inhibitors, pilot screen, K562-ABCB6 cells, flow cytometry, validation set (AID 588550;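 active = inhibition above the screen-wide mean plus 3 SD, about 51%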;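 note: 0% = DMSO wells and 100% = benzethonium chloride 70 µM positive control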). Conditions: K562-ABCB6 porphyrin accumulation, 1 h, at 10 µM, stronger effect = higher value.
Assay [16] in a line: promoters of myeloid differentiation in arrested cells, primary screen, cell-based, GFP/MAC1 double positive, flow cytometry, validation set (AID 588685;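 active = differentiation response of at least 50%, scaled between solvent and reference control, from cells with both markers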;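 note: compound exposure lasts four days before antibody staining and flow analysis; 0% = DMSO wells and 100% = 5 µM fulvestrant positive control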). Conditions: ER-HoxA9 marrow cells, stronger effect = higher value, normalized: vehicle 0, fulvestrant 100.

Sequence of Beta-2 adrenergic receptor (Homo sapiens) (P07550 whole entry, looked up): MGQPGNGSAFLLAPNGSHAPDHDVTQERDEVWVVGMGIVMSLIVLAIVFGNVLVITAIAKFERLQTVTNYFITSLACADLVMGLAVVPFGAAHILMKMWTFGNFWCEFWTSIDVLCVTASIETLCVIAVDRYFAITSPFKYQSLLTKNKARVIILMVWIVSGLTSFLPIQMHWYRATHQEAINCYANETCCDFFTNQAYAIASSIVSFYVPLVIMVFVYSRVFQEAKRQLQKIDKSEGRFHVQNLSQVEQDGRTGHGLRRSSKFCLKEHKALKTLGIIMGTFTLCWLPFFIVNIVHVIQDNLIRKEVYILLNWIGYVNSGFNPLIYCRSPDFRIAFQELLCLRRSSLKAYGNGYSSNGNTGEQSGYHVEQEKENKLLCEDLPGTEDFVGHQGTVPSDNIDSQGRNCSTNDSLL
Sequence of ATP-binding cassette sub-family B member 6 (Homo sapiens) (Q9NP58 whole entry, looked up): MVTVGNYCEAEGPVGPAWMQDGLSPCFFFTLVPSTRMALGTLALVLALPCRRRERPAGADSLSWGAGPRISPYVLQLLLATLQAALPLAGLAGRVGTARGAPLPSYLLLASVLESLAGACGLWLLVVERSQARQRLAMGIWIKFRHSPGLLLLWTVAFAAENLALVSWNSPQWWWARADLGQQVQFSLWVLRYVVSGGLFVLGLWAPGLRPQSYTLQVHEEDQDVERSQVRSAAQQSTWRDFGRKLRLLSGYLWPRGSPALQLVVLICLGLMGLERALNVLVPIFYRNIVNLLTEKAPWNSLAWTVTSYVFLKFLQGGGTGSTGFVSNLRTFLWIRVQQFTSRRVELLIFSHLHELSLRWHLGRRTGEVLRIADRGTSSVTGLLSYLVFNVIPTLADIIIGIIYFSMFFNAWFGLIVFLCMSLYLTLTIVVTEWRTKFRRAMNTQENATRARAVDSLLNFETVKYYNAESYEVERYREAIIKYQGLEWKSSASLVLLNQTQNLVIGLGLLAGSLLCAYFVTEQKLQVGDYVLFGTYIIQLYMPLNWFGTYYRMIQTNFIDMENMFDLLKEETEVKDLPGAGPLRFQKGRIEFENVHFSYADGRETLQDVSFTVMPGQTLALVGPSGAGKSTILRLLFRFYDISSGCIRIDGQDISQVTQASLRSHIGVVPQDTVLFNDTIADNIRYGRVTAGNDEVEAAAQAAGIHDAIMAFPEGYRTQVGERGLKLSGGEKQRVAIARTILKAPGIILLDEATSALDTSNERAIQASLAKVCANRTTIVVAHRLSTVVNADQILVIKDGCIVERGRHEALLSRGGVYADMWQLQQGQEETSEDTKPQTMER
Sequence of AP-2 complex subunit beta (Homo sapiens) (P63010 whole entry, looked up, the tested form may be a part, one chain of several): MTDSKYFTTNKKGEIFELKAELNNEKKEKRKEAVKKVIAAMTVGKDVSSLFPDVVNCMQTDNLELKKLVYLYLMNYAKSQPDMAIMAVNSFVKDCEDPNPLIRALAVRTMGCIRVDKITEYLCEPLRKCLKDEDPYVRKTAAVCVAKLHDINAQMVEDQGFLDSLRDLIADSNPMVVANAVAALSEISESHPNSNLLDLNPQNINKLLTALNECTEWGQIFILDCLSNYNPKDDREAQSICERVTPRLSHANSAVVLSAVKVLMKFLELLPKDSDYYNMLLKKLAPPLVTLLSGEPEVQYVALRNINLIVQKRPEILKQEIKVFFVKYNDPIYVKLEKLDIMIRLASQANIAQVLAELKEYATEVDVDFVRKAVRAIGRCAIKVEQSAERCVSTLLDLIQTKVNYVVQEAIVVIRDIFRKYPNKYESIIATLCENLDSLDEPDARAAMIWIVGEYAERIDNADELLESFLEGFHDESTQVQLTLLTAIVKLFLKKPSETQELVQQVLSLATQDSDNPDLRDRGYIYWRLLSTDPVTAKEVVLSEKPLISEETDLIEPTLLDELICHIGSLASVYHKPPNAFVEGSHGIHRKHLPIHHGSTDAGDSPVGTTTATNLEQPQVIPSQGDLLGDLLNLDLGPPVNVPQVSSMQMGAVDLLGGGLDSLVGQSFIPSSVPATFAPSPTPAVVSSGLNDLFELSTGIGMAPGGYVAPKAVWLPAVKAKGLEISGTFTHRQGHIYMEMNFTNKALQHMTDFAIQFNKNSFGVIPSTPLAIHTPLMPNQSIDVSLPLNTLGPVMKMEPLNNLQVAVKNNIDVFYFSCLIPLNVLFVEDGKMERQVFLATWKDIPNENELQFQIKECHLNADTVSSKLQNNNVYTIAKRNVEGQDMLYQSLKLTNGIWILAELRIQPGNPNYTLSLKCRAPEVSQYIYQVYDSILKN
Sequence of Integrin beta-1 (Homo sapiens) + Integrin alpha-4 (Homo sapiens) (P05556 whole entry, looked up): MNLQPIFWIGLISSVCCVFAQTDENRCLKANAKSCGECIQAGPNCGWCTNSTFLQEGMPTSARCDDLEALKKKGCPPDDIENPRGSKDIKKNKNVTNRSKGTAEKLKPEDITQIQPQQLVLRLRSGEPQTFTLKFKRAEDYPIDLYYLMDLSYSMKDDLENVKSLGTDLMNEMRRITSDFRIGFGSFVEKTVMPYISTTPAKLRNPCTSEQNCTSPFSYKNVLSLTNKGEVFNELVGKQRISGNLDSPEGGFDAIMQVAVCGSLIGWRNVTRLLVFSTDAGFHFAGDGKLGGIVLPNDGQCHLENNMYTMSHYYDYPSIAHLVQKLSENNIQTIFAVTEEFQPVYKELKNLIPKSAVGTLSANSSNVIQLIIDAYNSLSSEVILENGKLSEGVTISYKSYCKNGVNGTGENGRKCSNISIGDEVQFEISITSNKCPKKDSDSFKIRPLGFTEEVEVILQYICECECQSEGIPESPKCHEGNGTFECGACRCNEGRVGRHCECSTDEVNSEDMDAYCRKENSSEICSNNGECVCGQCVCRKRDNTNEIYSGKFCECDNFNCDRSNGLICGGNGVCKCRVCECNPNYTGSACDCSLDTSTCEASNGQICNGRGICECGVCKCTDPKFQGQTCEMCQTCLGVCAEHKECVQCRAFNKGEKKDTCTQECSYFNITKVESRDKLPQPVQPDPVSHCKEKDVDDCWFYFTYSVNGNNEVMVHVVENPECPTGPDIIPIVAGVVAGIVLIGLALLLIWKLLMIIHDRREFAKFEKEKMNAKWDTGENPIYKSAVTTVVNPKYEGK
Sequence of Integrin beta-1 (Homo sapiens) + Integrin alpha-4 (Homo sapiens) (P13612 whole entry, looked up): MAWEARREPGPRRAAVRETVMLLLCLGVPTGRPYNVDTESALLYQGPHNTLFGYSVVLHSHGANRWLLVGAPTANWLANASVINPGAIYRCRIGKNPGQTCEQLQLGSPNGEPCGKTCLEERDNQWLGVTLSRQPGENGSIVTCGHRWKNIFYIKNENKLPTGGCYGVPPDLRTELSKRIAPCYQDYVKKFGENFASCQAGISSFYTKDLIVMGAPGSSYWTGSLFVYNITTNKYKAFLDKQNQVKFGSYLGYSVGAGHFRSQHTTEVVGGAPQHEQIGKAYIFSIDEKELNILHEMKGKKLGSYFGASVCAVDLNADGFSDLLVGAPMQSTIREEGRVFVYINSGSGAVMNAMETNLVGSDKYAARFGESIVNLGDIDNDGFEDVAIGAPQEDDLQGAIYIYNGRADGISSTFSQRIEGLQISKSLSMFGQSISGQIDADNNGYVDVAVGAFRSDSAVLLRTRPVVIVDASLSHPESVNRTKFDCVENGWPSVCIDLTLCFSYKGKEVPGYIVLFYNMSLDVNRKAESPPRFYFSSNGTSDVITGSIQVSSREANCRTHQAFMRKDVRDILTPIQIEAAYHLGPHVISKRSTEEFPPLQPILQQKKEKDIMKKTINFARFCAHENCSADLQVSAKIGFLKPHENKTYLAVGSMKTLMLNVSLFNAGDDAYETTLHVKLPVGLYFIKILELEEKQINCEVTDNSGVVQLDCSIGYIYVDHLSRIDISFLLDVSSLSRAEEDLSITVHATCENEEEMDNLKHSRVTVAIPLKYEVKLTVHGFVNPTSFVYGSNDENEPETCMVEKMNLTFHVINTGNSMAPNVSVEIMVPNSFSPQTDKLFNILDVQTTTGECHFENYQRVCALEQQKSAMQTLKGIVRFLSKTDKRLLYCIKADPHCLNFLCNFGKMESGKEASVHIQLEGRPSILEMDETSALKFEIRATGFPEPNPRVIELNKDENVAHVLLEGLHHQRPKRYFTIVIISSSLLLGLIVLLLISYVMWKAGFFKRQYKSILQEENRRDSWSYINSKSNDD

One may read the inhibition as the drop in the measured response relative to a control, in per cent. For the molecule `CC(C)=CCC/C(C)=C/CC/C(C)=C/CC/C(C)=C/CC1=C(C)C(=O)c2ccccc2C1=O`, in assay [1], the percent of DMSO control GFP is 98.2% (inactive). In addition, the GFP response vs DMSO in [2] is 105% (inactive); in assay [4], 121% (inactive). Also, the percent response of DMSO control in [3] was 101% (inactive). In [5], the GFP response, % of DMSO is 116% (inactive). The double positive events in assay [6] worked out at 58.9%. The vesicle binding response in assay [6] was 205% (inactive). For the same molecule, the inhibition is -7.08% (inactive) in [7], -12.1% (inactive) in assay [11] and -4% (inactive) in assay [15]. Further, the superoxide response (% of plate) in assay [8] was 102% (inactive). Besides, in assay [9], the aptamer binding inhibition was 2% (inactive). Further, the response in assay [10] is -16% (inactive); in assay [12], -1.04% (inactive). Moreover, the binding (% of control) in assay [13] is 99.2% (inactive). The efflux inhibition (fraction of control) in [14] was -0.09 (inactive). Moreover, the differentiation response in [16] was -6.96% (inactive).

On to `Cc1ccc(C(=O)NCCNC(=O)c2ccccc2)cc1`, for which the percent of DMSO control GFP in [1] was 92.8% (inactive). Moreover, the GFP response vs DMSO is 96.6% (inactive) in assay [2] and 98.3% (inactive) in [4]. In [3], the percent response of DMSO control is 88% (inactive). Further, in [5], the GFP response, % of DMSO is 103% (inactive). The double positive events in [6] worked out at 69.2%. The vesicle binding response in [6] was 179% (inactive). In addition, the inhibition in assay [7] is 13.4% (inactive); in [11], -2.62% (inactive); in [15], 4% (inactive). For the same molecule, the superoxide response (% of plate) in assay [8] is 102% (inactive). In addition, in [9], the aptamer binding inhibition is 0% (inactive). Moreover, the response in assay [10] is -20.1% (inactive); in assay [12], -1.2% (inactive). The binding (% of control) in [13] is 103% (inactive). For the same molecule, in assay [14], the efflux inhibition (fraction of control) is -0.04 (inactive). Also, in [16], the differentiation response is -18.8% (inactive).

`Nc1nc(Cl)nc2c1ncn2[C@@H]1O[C@H](CO)[C@@H](O)[C@H]1O`: the percent of DMSO control GFP in assay [1] is 92.4% (inactive). Moreover, the GFP response vs DMSO in [2] is 128% (inactive); in assay [4], 80.3% (inactive). Moreover, the percent response of DMSO control in [3] is 101% (inactive). Besides, the GFP response, % of DMSO in [5] was 102% (inactive). In addition, the double positive events in assay [6] amounted to 57.5%. In addition, the vesicle binding response in assay [6] was 109% (inactive). Further, the results for the inhibition in [7], in assay [11] and in assay [15] were 2.58% (inactive), 1.36% (inactive) and 9% (inactive), respectively. Besides, the superoxide response (% of plate) in assay [8] is 95.9% (inactive). Besides, the aptamer binding inhibition in assay [9] is 6% (inactive). Moreover, the response was -6.94% (inactive) in [10] and 10.6% (inactive) in assay [12]. The binding (% of control) in assay [13] was 104% (inactive). In [14], the efflux inhibition (fraction of control) was 0.3 (inactive). Also, the differentiation response in assay [16] was 1.64% (inactive).

For `CCOC(=O)C(NC(=O)CCC(=O)Nc1ccc(S(N)(=O)=O)cc1)C(O)c1ccccc1` (stereo not given), the percent of DMSO control GFP in assay [1] is 96.5% (inactive). Moreover, the GFP response vs DMSO was 103% (inactive) in assay [2] and 106% (inactive) in assay [4]. Also, in assay [3], the percent response of DMSO control was 100% (inactive). The GFP response, % of DMSO in assay [5] is 101% (inactive). In addition, the double positive events in [6] was 57.6%. In assay [6], the vesicle binding response was 361% (inactive). The inhibition in [7] is 15.1% (inactive); in [11] it was 5.81% (inactive); in assay [15] it was 7% (inactive). Moreover, the superoxide response (% of plate) in assay [8] was 102% (inactive). Further, in assay [9], the aptamer binding inhibition is 6% (inactive). Besides, the response in [10] is -25.5% (inactive); in assay [12], -6.43% (inactive). For the same molecule, the binding (% of control) in [13] is 101% (inactive). In addition, in assay [14], the efflux inhibition (fraction of control) was 0 (inactive). Moreover, the differentiation response in assay [16] is -7.94% (inactive).

As for `Clc1cc(-c2ccc(/C=N/n3cnnc3)o2)ccc1Br`, the percent of DMSO control GFP in assay [1] was 100% (inactive). For the same molecule, the GFP response vs DMSO in assay [2] is 103% (inactive); in assay [4], 114% (inactive). Besides, in assay [3], the percent response of DMSO control is 102% (inactive). In assay [5], the GFP response, % of DMSO was 99.9% (inactive). Moreover, the double positive events in assay [6] is 56.6%. Also, the vesicle binding response in assay [6] was 130% (inactive). Besides, the inhibition was -3.77% (inactive) in assay [7], 0.75% (inactive) in assay [11] and -9% (inactive) in assay [15]. For the same molecule, in [8], the superoxide response (% of plate) is 97% (inactive). Also, in [9], the aptamer binding inhibition is -5% (inactive). Besides, the results for the response in assay [10] and in assay [12] were -6.37% (inactive) and 3.36% (inactive), respectively. Besides, the binding (% of control) in assay [13] was 98.8% (inactive). In assay [14], the efflux inhibition (fraction of control) is -0.36 (inactive). Further, in assay [16], the differentiation response is -4.57% (inactive).
